Source: PubChem BioAssay (Tox21)
Inconclusive results are not listed. The source made the active and inactive calls. Calls come from the whole dose curve; as a rule, active = well fitted cell-killing curve with a large enough effect in the repeat runs; inconclusive = weak or mixed curves; inactive = flat fitted curve, though single readings scatter.

Experiment: qHTS RealTime-Glo MT Cell Viability Assay in HepG2 cells - 24 hour (AID 1224867); note: nearly all actives have a fitted effect of over 50% in size
Conditions: RealTime-Glo luminescence; series mostly up to 76.8 µM; activity change, negative = cytotoxicity: at the top concentration
Text: U.S. Tox21 Program National Center for Advancing Translational Sciences [NCATS] NIH Chemical Genomics Center [NCGC] U.S. Environmental Protection Agency [EPA] National Institutes of Environmental Health Sciences [NIEHS] National Toxicology Program [NTP] U.S. Food and Drug Administration [FDA] Tox21 Assay Overview: Measure of cell viability is critical in the cell-base assay. Analysis of cell viability is necessary for the characterization of cell responses to cytotoxic drugs and environmental stress. A RealTime-Glo MT Cell Viability Assay to monitor cell viability in real time of continues cell culture during 40 hours of compound treatment was used to screen Tox21 10K library compounds in HepG2 cells. The RealTime-Glo MT Cell Viability Assay is a nonlytic, homogeneous, bioluminescent method to measure cell viability in real time using a simple, plate-based method. The assay involves adding NanoLuc luciferase and a cell-permeant prosubstrate to cells in culture. Viable cells reduce the proprietary prosubstrate to generate a substrate for NanoLuc luciferase. This substrate diffuses from cells into the surrounding culture medium, where it is rapidly used by the NanoLuc Enzyme to produce a luminescent signal. The signal correlates with the number of viable cells, making the assay well suited for cytotoxicity studies.
Tox21 Assay Protocol Summary: The mixture of HepG2 cell suspension and reagents were dispensed at 600cells/6 ul/well in 1536-well tissue culture treated black solid bottom plates using a Multidrop dispenser. After the assay plates were incubated at a 37 C/5% CO2 incubator for 5 hours, 23 nL of compounds dissolved in DMSO, positive and negative controls was transferred to the assay plate by a pintool work station. The plates were incubated at 37 C for 40 hours. The luminescence intensity were measured at 0h, 8h, 16h, 24h, 32h and 40h time points using ViewLux plate reader during compound treatment.
% is set by controls: 0 for no effect and ±100 for the full control effect.

Structure (SMILES) | activity change, negative = cytotoxicity
CCOP(=S)(OCC)Oc1nc(Cl)n(C(C)C)n1 | 1.59% (inactive)
CCOC(=O)/C=C(C)/C=C/C[C@@H](C)CCCC(C)C | 1.75% (inactive)
O=C(CCCN1CCC(n2c(=O)[nH]c3ccccc32)CC1)c1ccc(F)cc1 | -9.16% [at 35.3 µM] (inactive)
CCCCOP(=O)(O)OCCCC | 0.49% (inactive)
CCN(CC)C(=O)[C@@H]1C=C2c3cccc4[nH]cc(c34)C[C@H]2N(C)C1 | -18.9% [at 200 µM] (inactive)
CC(C)CC(N(C)C)C1(c2ccc(Cl)cc2)CCC1 (stereo not given) | -1.38% [at 35.3 µM] (inactive)
CC(C)NCC(O)c1ccc(N)c(C#N)c1 (stereo not given) | 1.33% [at 35.3 µM] (inactive)
O=C1OC(=O)C2C1C1(Cl)C(Cl)=C(Cl)C2(Cl)C1(Cl)Cl (stereo not given) | 2.47% (inactive)
NC(=O)O | 0.926% (inactive)
O=C1c2ccccc2C(=O)c2ccccc21 | 0.705% [at 15.8 µM] (inactive)
CCCCC(=O)Cl | -2.12% (inactive)
CCC/C(=N\OCC)C1=C(O)CC(CC(C)SCC)CC1=O (stereo not given) | -1.01% (inactive)
CCOP(=S)(OCC)SCSP(=S)(OCC)OCC | -7.17% (inactive)
O=[N+]([O-])c1cc(Cl)c(Cl)c(Cl)c1 | -1.1% (inactive)
Nc1cc(Cl)ccc1O | -0.804% (inactive)
CC1CCC(=O)O1 (stereo not given) | -0.103% (inactive)
O=[N+]([O-])c1ccc(CBr)cc1 | 1.63% (inactive)
COC(=O)COc1ccc(Cl)cc1Cl | 0.0353% (inactive)
Cc1nc(N)nc(N)n1 | -0.224% (inactive)
N#CC(O)c1ccccc1 (stereo not given) | 0.444% (inactive)

Structure (SMILES) | activity change, negative = cytotoxicity
COP(N)(=S)Oc1ccccc1C(=O)OC(C)C (stereo not given) | -4.2% (inactive)
C1CCC(C2CCCCC2)CC1 | -0.643% (inactive)
c1ccc(N2CCNCC2)cc1 | 2.93% [at 35.3 µM] (inactive)
CC(C)CC#N | 0.0352% (inactive)
CCCCP(CCCC)CCCC | 1.13% (inactive)
CC1(C)COP(Oc2ccccc2)OC1 | -0.322% (inactive)
O=S(=O)(O)C(F)(F)C(F)(F)C(F)(F)C(F)(F)C(F)(F)C(F)(F)F | 4.62% (inactive)
NC1=NC(=O)C(c2ccccc2)O1 (stereo not given) | -0.697% [at 35.3 µM] (inactive)
CC(C=O)Cc1ccc2c(c1)OCO2 (stereo not given) | -0.0308% (inactive)
CN1C(=S)CN=C(c2ccccc2)c2cc(Cl)ccc21 | -3.15% [at 35.3 µM] (inactive)
O=C(NCO)NCO | 2% (inactive)
CNC(=O)Oc1ccc(N(C)C)c(C)c1 | -0.119% (inactive)
CC(CC(C#N)(c1ccccc1)c1ccccc1)N(C)C (stereo not given) | -13.3% (inactive)
CCSC(=O)N(CC)C1CCCCC1 | 0.0149% (inactive)
Cc1ncsc1CCCl | 3.1% [at 35.3 µM] (inactive)
CCOC(=O)NC(=S)Nc1ccccc1NC(=S)NC(=O)OCC | -0.962% (inactive)
CCCCOC(=O)[C@@H](C)Oc1ccc(Oc2ccc(C#N)cc2F)cc1 | -15.7% (inactive)
CC(COc1ccc(Oc2ccccc2)cc1)Oc1ccccn1 (stereo not given) | -9.85% (inactive)
c1coc(-c2nc3ccccc3[nH]2)c1 | -0.186% (inactive)
CCC(=O)C(CCN(C)C)(c1ccccc1)c1ccccc1 | -5.85% [at 35.3 µM] (inactive)
